Max response and outcome data for 38 compounds are collected here from PubChem BioAssay (NCATS).

Records with an inconclusive call do not appear. Calls of active or inactive are those of the source. The call rests on the fitted dose curve; in most records, active means well fitted inhibition curve with a large enough effect; inconclusive means small, poorly fitted or top-dose-only effect; inactive means flat fitted curve, though single readings scatter. Where a SMILES comes first, the peptide text is derived from it. Bridges are numbered along the chain shown (N, C = ends). [ ]: non-standard residue; d: D form. hArg = N=C(N)NCCCC[C@H](N)C(=O)O; Mpa = O=C(O)CCS
Further: nearly all actives have a fitted effect of over 60% in size.

The first assay relates to NIH3T3. Description: Cytotoxic Profiling of Annotated Libraries Using Quantitative High-Throughput Screening (AID 1296008). On Max response: on the % scale 0 is the no-effect control and ±100 the full control effect. Particulars: Five cell lines viability, CellTiter-Glo ATP luminescence, 48-72 h; hits give low values. In short, it runs like this: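 Compounds were pin-transferred onto cells and incubated 48 or 72 hr at 37 degree Celsius, 95% humidity. CellTiter-Glo was added, plates sat 10 min at room temperature, then ATP-coupled luminescence was imaged as the viability read-out.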
Background: Cellular ATP, detected with luciferase, serves as a proxy for viable cell number.
In the case of `NC(=O)[C@@H]1CSSCCC(=O)N[C@@H](CCCCN=C(N)N)C(=O)NCC(=O)N[C@@H](CC(=O)O)C(=O)N[C@@H](Cc2c[nH]c3ccccc23)C(=O)N2CCC[C@H]2C(=O)N1` ([Mpa][hArg]GDWPC-NH2; disulfide 1-7), the max response is -4.92% (inactive). Same read-out and setting: the figure for `Cc1ccc(C(C)C)c(O)c1` is 0.329% (inactive); for `COc1ccc(-c2cc(=O)c3c(O)cc(O[C@@H]4O[C@H](CO[C@@H]5O[C@@H](C)[C@H](O)[C@@H](O)[C@H]5O)[C@@H](O)[C@H](O)[C@H]4O)cc3o2)cc1O` it is -0.449% (inactive); for `CC[N+](C)(CC)CCOC(=O)C1c2ccccc2Oc2ccccc21` it is 2.85% (inactive). Take `COc1ccccc1Oc1c(NS(=O)(=O)c2ccc(C(C)(C)C)cc2)nc(-c2ncccn2)nc1OCCO`: the compound was called inactive. Regarding `Cc1cc(C)c(NC(=O)CN(CC(=O)O)CC(=O)O)c(C)c1Br`, the max response was -1.07% (inactive). As to `Cc1ccc(S(=O)(=O)NC(=O)NC2CCCCCCC2)cc1`, the max response is 3.55% (inactive). With `C/C=C1\[C@H]2C=C(C)C[C@]1(N)c1ccc(=O)[nH]c1C2`, the max response was -4.73% (inactive). In the case of `C1CCN2C[C@@H]3C[C@@H](CN4CCCC[C@@H]34)[C@H]2C1`, the max response is 3.41% (inactive). Still for that read-out and setting: the figure for `CCCNC(C)(C)COC(=O)c1ccccc1` is 4.95% (inactive); for `C[C@@H]1CCC[C@H](C)N1` it is 4.6% (inactive); for `Cn1cc(C(=O)[C@@H]2CCc3nc[nH]c3C2)c2ccccc21` it is -0.574% (inactive). With `CCOC(=O)[C@H](CCc1ccccc1)N[C@@H](C)C(=O)N1CCC[C@H]1C(=O)O`, the call was inactive.

For the compound `c1ccc2[nH]ccc2c1`, the result was inactive.

For the compound `NS(=O)(=O)c1ccc(C(=O)O)cc1`, the max response is 1.17% (inactive).

With `O=C(Cn1ccnc1[N+](=O)[O-])NCc1ccccc1`, the max response is 3.14% (inactive). As for `O=c1[nH]cnc2nc[nH]c12`, the max response is -0.611% (inactive). On to `O[C@@H]1CO[C@H]2[C@@H]1OC[C@@H]2O`, for which the max response is 4.37% (inactive). On to `Cc1cc(OI)c(C(C)C)cc1-c1cc(C(C)C)c(OI)cc1C`, for which the max response was -2.54% (inactive). In the case of `CC(=O)N[C@H]1[C@H]([C@H](O)[C@H](O)CO)OC(C(=O)O)=C[C@@H]1N=C(N)N`, the compound was classed as inactive. Consider `CC1(C)S[C@@H]2[C@H](NC(=O)C(C(=O)O)c3ccccc3)C(=O)N2[C@H]1C(=O)O` (stereo partly specified), for which the max response is -1.06% (inactive). On the same count and under the same terms, the result for `CC(=O)NS(=O)(=O)c1ccc(N)cc1` reads -1.48% (inactive); that for `C=CCNC(N)=S`, 4.81% (inactive); that for `CC(=O)[C@@]1(O)CC[C@H]2[C@@H]3C[C@H](C)C4=CC(=O)C=C[C@]4(C)[C@@]3(F)[C@@H](O)C[C@@]21C`, 4.42% (inactive). For `OCCN1C[C@H](O)[C@@H](O)[C@H](O)[C@H]1CO`, the max response was -3.52% (inactive). For the compound `NC(N)=NCCN1CCCCCCC1`, the max response is 4.36% (inactive). Turning to `O=C1c2cccc(O)c2C(=O)c2c(O)cccc21`, the max response was -0.518% (inactive).

As to `NNC(=O)CP(=O)(c1ccccc1)c1ccccc1`, the max response was -3.5% (inactive).

For `C[C@@H](c1ncncc1F)C(O)(Cn1cncn1)c1ccc(F)cc1F` (stereo partly specified), the max response was -3.08% (inactive). Same read-out and setting: the figure for `Nc1ccncc1N` is -1.29% (inactive); for `Cc1ccc(S(=O)(=O)NC(=O)NC2CCCCC2)cc1` it is 0.0689% (inactive). As to `Cc1cc(-n2nc3ccc(Cl)cc3n2)c(O)c(C(C)(C)C)c1`, the max response is 3.2% (inactive). Still for that read-out and setting: the figure for `CN/C(=C\[N+](=O)[O-])NCCSCc1csc(CN(C)C)n1` is 0.469% (inactive). With `CCN1CC(CCN2CCOCC2)C(c2ccccc2)(c2ccccc2)C1=O` (stereo unspecified), the max response was 2.99% (inactive).

Turning to `O=C(/C=C/c1ccc(O)c(O)c1)O[C@@H]1C[C@@](OC(=O)/C=C/c2ccc(O)c(O)c2)(C(=O)O)C[C@@H](O)[C@@H]1O`, the max response was -0.0883% (inactive).

As for `CCOC(=O)c1cccnc1`, the max response is 2.73% (inactive). Take `CC[C@H](C)[C@H](N)C(=O)O`: the max response was -5.18% (inactive). The same measure, in the same setting: the figure for `O=C1c2ccccc2C(=O)C1c1ccc(Br)cc1` is -1.29% (inactive).

The next assay relates to HACAT. The assay is described as follows: qHTS assay to identify novel small-molecules to repurpose for Merkel cell carcinoma treatment (AID 1296009). Particulars: MCC and control cell lines, CellTiter-Glo viability, 72 h; at 44.8 µM (top of the series) unless noted. In short, it runs like this: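 Viability readout: ATP luminescence (CellTiter-Glo) after 72 hr drug exposure at 37 degree celsius. Dose-response format was 8 points for NPC and 11 points for MIPE; data normalized to in-plate controls.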
As for `NC(=O)[C@@H]1CSSCCC(=O)N[C@@H](CCCCN=C(N)N)C(=O)NCC(=O)N[C@@H](CC(=O)O)C(=O)N[C@@H](Cc2c[nH]c3ccccc23)C(=O)N2CCC[C@H]2C(=O)N1` ([Mpa][hArg]GDWPC-NH2; disulfide 1-7), the outcome was inactive. Regarding `Cc1ccc(C(C)C)c(O)c1`, the compound was called inactive. Still for that read-out and setting: the result for `CC[N+](C)(CC)CCOC(=O)C1c2ccccc2Oc2ccccc21` reads “inactive”; that for `COc1ccccc1Oc1c(NS(=O)(=O)c2ccc(C(C)(C)C)cc2)nc(-c2ncccn2)nc1OCCO`, “inactive”; that for `Cc1cc(C)c(NC(=O)CN(CC(=O)O)CC(=O)O)c(C)c1Br`, “inactive”. Same read-out and setting: the entry for `Cc1ccc(S(=O)(=O)NC(=O)NC2CCCCCCC2)cc1` is “inactive”.

Regarding `C1CCN2C[C@@H]3C[C@@H](CN4CCCC[C@@H]34)[C@H]2C1`, the compound was called inactive. Same read-out and setting: the result for `CCCNC(C)(C)COC(=O)c1ccccc1` reads “inactive”; that for `C[C@@H]1CCC[C@H](C)N1`, “inactive”; that for `Cn1cc(C(=O)[C@@H]2CCc3nc[nH]c3C2)c2ccccc21`, “inactive”.

Consider `CCOC(=O)[C@H](CCc1ccccc1)N[C@@H](C)C(=O)N1CCC[C@H]1C(=O)O`, for which the call was inactive.

As to `c1ccc2[nH]ccc2c1`, the outcome was inactive. Same read-out and setting: the result for `NS(=O)(=O)c1ccc(C(=O)O)cc1` reads “inactive”. `O=C(Cn1ccnc1[N+](=O)[O-])NCc1ccccc1`: the call was inactive. Turning to `O=c1[nH]cnc2nc[nH]c12`, the compound was classed as inactive. With `O[C@@H]1CO[C@H]2[C@@H]1OC[C@@H]2O`, the outcome was inactive. Still for that read-out and setting: the result for `Cc1cc(OI)c(C(C)C)cc1-c1cc(C(C)C)c(OI)cc1C` reads “inactive”; that for `CC(=O)N[C@H]1[C@H]([C@H](O)[C@H](O)CO)OC(C(=O)O)=C[C@@H]1N=C(N)N`, “inactive”; that for `CC(=O)NS(=O)(=O)c1ccc(N)cc1`, “inactive”.

On to `C=CCNC(N)=S`, for which the outcome was inactive. Same read-out and setting: the result for `NC(N)=NCCN1CCCCCCC1` reads “inactive [at 0.588 µM]”.

For the compound `O=C1c2cccc(O)c2C(=O)c2c(O)cccc21`, the outcome was inactive. For `NNC(=O)CP(=O)(c1ccccc1)c1ccccc1`, the compound was called inactive. On the same count and under the same terms, the result for `C[C@@H](c1ncncc1F)C(O)(Cn1cncn1)c1ccc(F)cc1F` (stereo partly specified) reads “inactive”; that for `Nc1ccncc1N`, “inactive”; that for `Cc1ccc(S(=O)(=O)NC(=O)NC2CCCCC2)cc1`, “inactive”. On the same count and under the same terms, the result for `Cc1cc(-n2nc3ccc(Cl)cc3n2)c(O)c(C(C)(C)C)c1` reads “inactive”; that for `CN/C(=C\[N+](=O)[O-])NCCSCc1csc(CN(C)C)n1`, “inactive”; that for `CCN1CC(CCN2CCOCC2)C(c2ccccc2)(c2ccccc2)C1=O` (stereo unspecified), “inactive”. On the same count and under the same terms, the entry for `O=C(/C=C/c1ccc(O)c(O)c1)O[C@@H]1C[C@@](OC(=O)/C=C/c2ccc(O)c(O)c2)(C(=O)O)C[C@@H](O)[C@@H]1O` is “inactive”; for `CCOC(=O)c1cccnc1` it is “inactive”; for `CC[C@H](C)[C@H](N)C(=O)O` it is “inactive”. `O=C1c2ccccc2C(=O)C1c1ccc(Br)cc1`: the compound was called inactive.
